Pf growth 96h = P. falciparum growth inhibition at 96 hours | P. falciparum luciferase reporter growth, 96 h | Potency, µM (top dose mostly 28.7 µM), usual class: inhibitors | 320,000 tested, 6.9% active
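Erythrocytes infected with luciferase-expressing P. falciparum were dispensed at 2% hematocrit and 0.05% parasitemia (final), then incubated with compounds 96 hours at 37 C in 5% CO2. Luminescence after detection reagent addition reported growth.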
Pf growth 48h = inhibits P. falciparum growth in the first generation, 48 h. P. falciparum luciferase growth in erythrocytes, 48 h. Potency, µM (titrated, usually from 28.7 µM), hits mostly inhibitors. 310,000 tested, 5.9% active. AID 504832
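Here the parasites carry a stable luciferase gene and grow inside erythrocytes in Albumax-based RPMI medium with compound for one erythrocytic cycle. Activity is scored as loss of luminescent signal.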
AMA1 RON2 block = disrupts binding of P. falciparum AMA1 to RON2; AlphaScreen AMA1-biotinylated RON2 peptide binding; Potency, µM (doses to about 58.2 µM), hits mostly inhibitors; 360,000 tested, 0.2% active; AID 720542; note: nearly all actives have a fitted effect of over 45% in size
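AMA1 (3D7) with his tag at 25 nM final met compounds first, then biotinylated RON2 peptide at 25 nM; detection used donor plus acceptor beads, 10 µg/mL apiece, read by AlphaScreen after 30 min at room temperature.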
HCV inh = HCV inhibition | Potency, µM (titrated, usually from 41.8 µM), usual class: inhibitors | 340,000 tested, 3.4% active | AID 651820 | Huh7.5.1 HCVcc-Cre infection, luciferase reporter, 44 h
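Infectious HCV cell culture screen: compound-treated cells (1,000/well, pre-plated 4 h) are infected with HCVcc-Cre at roughly 0.5 moi and grown 44 h. Infection is quantified by luciferase signal after 15 min substrate incubation at room temperature.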
Of the large screens only hits and unclear results are named; the others gave an inactive call; ! = not active in a repeat. This is a sample that favours compounds with a hit; in the whole collection about 11% have one here. Calls come from the whole dose curve; as a rule, active = well fitted curve in the direction sought with a large enough effect; inconclusive = small, poorly fitted or top-dose-only effect, or another doubt; inactive = no such curve, though single readings can be large; an effect the other way counts as inactive or inconclusive.

CCC[C@H](CN[C@@H](CNC)[C@H](C)O)NCCc1ccc(OC)cc1	Pf growth 96h inconclusive
COc1cc(-c2[nH]ncc2CN(C)Cc2nonc2C)cc(OC)c1OC	Pf growth 96h 1.65µM, Pf growth 48h inconclusive, HCV inh inconclusive
CCCCCCn1c(-c2cccs2)n[nH]c1=S	none
CCn1c(SCC(=O)N2CCCc3ccccc32)nc2ccccc2c1=O	Pf growth 48h inconclusive, HCV inh 5µM
COC(=O)c1nc(Cl)c(Cl)c(N)c1Cl	Pf growth 48h 10µM
CC(Oc1ccccc1Br)C(=O)N1CCc2ccccc21 (centres undefined)	none
COc1cc(O)c(C(CC(=O)N2CCN(c3ccccc3)CC2)c2ccc(N(C)C)cc2)c(OC)c1 (centres undefined)	Pf growth 96h 12µM, Pf growth 48h inconclusive, AMA1 RON2 block inconclusive, HCV inh inconclusive
CCN1CCc2nc3ccccc3c(C(=O)Nc3ccc(F)cc3)c2C1	Pf growth 96h inconclusive, Pf growth 48h 2.1µM
O=c1ccc2cc(S(=O)(=O)NCc3ccccc3)ccc2[nH]1	none
O=C(N/N=C/c1sc2ccccc2c1O)c1cccc2ccccc12	Pf growth 48h inconclusive, HCV inh 1.8µM
CC(Nc1nc(N2CCN(S(C)(=O)=O)CC2)nc2ccccc12)c1ccccc1 (centres undefined)	Pf growth 96h inconclusive, Pf growth 48h 7.4µM
CN(C)c1ccc(C(CNC(=O)c2ccc(C#N)cc2)c2c[nH]c3ccccc23)cc1 (centres undefined)	Pf growth 96h inconclusive, Pf growth 48h inconclusive, AMA1 RON2 block 14.1µM, HCV inh inconclusive
CCN1CCN(CCCNC(=O)C2CCCN(c3nc4c(C)cc(C)cc4s3)C2)CC1 (centres undefined)	Pf growth 96h inconclusive, Pf growth 48h inconclusive, HCV inh 10µM
Cc1ccc(C(=O)NC(=S)NCc2cccnc2)cc1C	Pf growth 96h 9.3µM, Pf growth 48h inconclusive
O=C(NCCNS(=O)(=O)c1ccccc1Cl)c1cc(OCC(F)(F)F)ccc1OCC(F)(F)F	Pf growth 96h 12µM, Pf growth 48h inconclusive
COC(=O)c1sccc1NC(=S)N(C)C1CCCCC1	Pf growth 96h inconclusive, Pf growth 48h 9.3µM
COc1ccc(Cl)cc1NC(=O)COC(=O)c1c(-c2ccccc2)noc1C	Pf growth 96h inconclusive, Pf growth 48h inconclusive, HCV inh 4µM
CC1(C)CC(=O)C2=C(C1)NC1=C(C(=O)c3ccccc31)C2c1ccc(Cl)cc1 (centres undefined)	Pf growth 96h inconclusive, Pf growth 48h inconclusive, AMA1 RON2 block inconclusive, HCV inh 11µM
CC1=C(C(=O)Nc2ccccc2)C(c2ccc(C)o2)n2c(s/c(=C/c3ccccc3)c2=O)=N1 (centres undefined)	Pf growth 96h inconclusive (no result: Pf growth 48h)
CCC1CN(C(=O)NCc2cccc(OC)c2)c2ccccc2O1 (centres undefined)	HCV inh inconclusive
Cn1cnnc1SCC(=O)NNC(=O)c1ccc(Cl)cc1	none
CCCCC[C@@H]1C=C(C(=O)O)[C@H](c2ccc3c(c2)OCO3)N1S(=O)(=O)c1ccc(C)cc1	none (no result: Pf growth 96h, Pf growth 48h)
COc1ccc(S(=O)(=O)N2CCN(CC(=O)N3CCc4ccccc4C3)CC2)cc1OC	Pf growth 96h 9.28µM, Pf growth 48h inconclusive, HCV inh inconclusive
CC(C)Cc1nc(N2CCN(C(=O)C(C)C)CC2)c(C#N)c2c1CCC2	Pf growth 96h inconclusive
COc1ccccc1NS(=O)(=O)c1cc(NC(=O)CNC(=O)c2ccc(C)s2)ccc1Cl	none
Cc1ccc(NC(=O)c2ccc(Cl)c(S(=O)(=O)N3CCCCC3)c2)nc1	Pf growth 96h 10µM, Pf growth 48h 9.3µM, HCV inh inconclusive
COc1ccc(CN2C(=O)C(CC(=O)NCC3CCCCC3)CC(C(=O)N(C(C)C)C(C)C)=C2C)cc1 (centres undefined)	none (no result: Pf growth 96h, Pf growth 48h, HCV inh)
CCOC(=O)N1CCN(c2nnc(-c3ccc(C)cc3)c3ccccc23)CC1	Pf growth 48h inconclusive, HCV inh inconclusive
c1ccc(Oc2nc3ccccc3n3cccc23)cc1	HCV inh 10µM
Cc1nc(NC(=O)c2ccc(Cl)cc2)sc1-c1csc(Nc2cccc(F)c2)n1	Pf growth 96h 2.6µM, Pf growth 48h 13µM (no result: AMA1 RON2 block, HCV inh)
Cc1cccc(OCCCSc2nc3ccccc3[nH]2)c1	none
CCCOc1ccccc1OCC(=O)Nc1cc(Cl)ccc1-n1cncn1	Pf growth 96h 9.28µM, Pf growth 48h 11.7µM, HCV inh inconclusive
COc1ccc(C(NCC(=O)NC(C)c2ccc(Cl)cc2)c2ccccc2)cc1 (centres undefined)	AMA1 RON2 block inconclusive, HCV inh 11µM
CC(=O)OCCn1c2nc(=O)[nH]c(=O)c-2nc2cc(C)c(C)cc21	Pf growth 96h inconclusive, Pf growth 48h inconclusive, HCV inh inconclusive
Cc1onc(-c2ccccc2)c1C(=O)OCC(=O)Nc1ccccc1	Pf growth 48h inconclusive
c1cc2c(cc1-c1[nH]ncc1CN1CC3C[C@@H]4CC1C[C@H](C3)C4)OCO2	Pf growth 96h inconclusive, Pf growth 48h inconclusive
COc1ccc(OC)c(NP2(=O)OCC(C)([N+](=O)[O-])CO2)c1 (centres undefined)	none (no result: Pf growth 96h, Pf growth 48h)
O=C(c1ccc2[nH]ccc2c1)N1CCCC(Nc2ccccc2)C1 (centres undefined)	none
CCOC(=O)Cn1nnnc1CN(Cc1cccs1)Cc1cc2cc(C)cc(C)c2[nH]c1=O	Pf growth 96h 10µM (no result: Pf growth 48h)
CN(C)CCCOC(=O)c1ccc(Cl)cc1Cl	none
CC1(C)S[C@@H]2[C@H](NC(=O)C(NC(=O)N3CCNC3=O)c3ccccc3)C(=O)N2[C@H]1C(=O)O (some centres undefined)	none
COc1ccc(S(=O)(=O)N2CCOC2CNC(=O)C(=O)NCCc2c[nH]c3ccccc23)cc1 (centres undefined)	Pf growth 96h inconclusive, HCV inh inconclusive
COc1ccnc(N=CNOCc2cccc(C(F)(F)F)c2)c1C#N	Pf growth 96h 14.7µM
Cc1ccc(-c2noc(CNC(=O)COc3ccccc3C)n2)cc1	none
COc1cc(Cl)c(C)cc1NC(=O)CSC1=NCCS1	HCV inh inconclusive (no result: Pf growth 96h, Pf growth 48h)
Cc1ccccc1NC(=O)NC1(C(=O)N2CCC(C(N)=O)CC2)CCCCC1	none
COc1ccc(C2=NOC(C(=O)Nc3cc(C)on3)C2)cc1 (centres undefined)	Pf growth 96h 9.3µM (no result: Pf growth 48h)
CCOc1ccc(NC(=O)CCN2C(=S)NC(C)(C)CC2C)cc1 (centres undefined)	none
Cc1onc(-c2ccccc2)c1C(=O)OCC(=O)NC(C)c1ccc(Cl)cc1 (centres undefined)	Pf growth 96h inconclusive, Pf growth 48h 15µM, HCV inh inconclusive
COc1ccccc1NC(=O)COc1ccc(Br)cc1CO	none (no result: Pf growth 48h)
CNc1ccc(/C=C\CCCO)cn1	none (no result: Pf growth 96h, Pf growth 48h, HCV inh)
COc1cc2cc(C)c(SCC(=O)N3CCN(C(=O)c4ccco4)CC3)nc2cc1OC	Pf growth 96h inconclusive, Pf growth 48h inconclusive, HCV inh inconclusive
O=C(O)C(Cc1c[nH]c2ccccc12)NS(=O)(=O)c1ccc(Cl)cc1 (centres undefined)	none

Screening results from PubChem.
